Test results published in ChEMBL document CHEMBL3433997, “St. Jude Leishmania screening dataset” (2016).

Target: Glucose transporter (Leishmania mexicana) (UniProt O61059)
Assay: ST_JUDE_LEISH: Cytotoxicity at 2uM final concentration against transgenic Leishmania Mexicana promastigotes LmGT2 that are glucose transport deficient and complemented with the L. Mexicana glucose transporter 2. Activity is measured by DNA content using SYBR green in vitro
Format: functional

| Compound | inhibition [%] |
| --- | --- |
| CC(C)N1CCC(N(Cc2ccc(-c3ccc(C(F)(F)F)cc3)cc2)C(=O)Cn2c(SCc3cccc(F)c3F)cc(=O)c3c2CCC3)CC1 | -3.84 |
| CCCOc1ccc(C(=O)Nc2nonc2-c2ccc(OC)c(OC)c2)cc1 | 5.89 |
| O=C(Nc1cccc(-c2cccc(-c3nc4cc(C(F)(F)F)ccc4[nH]3)c2)c1)c1c[nH]cn1 | -1.42 |
| C[C@H](NC(=O)c1c(CN2CCC(N3CCCCC3)CC2)c(-c2ccccc2)nc2cc(O)ccc12)C1CCCCC1 | 3.03 |
| CC(C)C[C@H]1c2[nH]c3ccc(Cl)cc3c2CCN1C(=O)CCc1ccccc1 | -0.65 |
| O=C(NC1CCC(CCN2Cc3cccc(F)c3C2)CC1)c1cccc(-c2cccnc2)c1 (stereo not drawn) | -1.89 |
| CC(=O)COc1c(C2CCN(CCCCNC(=O)c3ccc(-c4ccc(C(F)(F)F)cc4)cc3)CC2)ccc2c1CCCC2 | 0.59 |
| O=c1cc(NCCCNCc2ccc3c(c2)OC(F)(F)O3)[nH]c2ccccc12 | -1.35 |
| O=C(NCCN1CCN(S(=O)(=O)c2ccc(OC3CCNCC3)c(Br)c2)CC1)c1ccc(Cl)c(Cl)c1 | 4.49 |
| COc1ccc(-c2cc(C(=O)Nc3ccc4[nH]c(-c5ccccc5)nc4c3)[nH]n2)cc1 | 14.1 |
| O=C(Nc1ccc2c(ccn2C2CCCN(Cc3cc(F)cc(F)c3F)CC2)c1)c1ccco1 (stereo not drawn) | 2.17 |
| O=C(Nc1ccc(-c2ccccc2)c(OCCN2CCNCC2)c1)c1ccc(-c2ccc(Cl)cc2)cc1 | 3.11 |
| COC(=O)c1ccc(N2CCN(CCCCNC(=O)c3ccc(NC(=O)c4ccc(Cl)cc4)cc3)CC2)c(OC)c1 | 1.51 |
